TTR transcr act – TTR transcription activators in neuroblastoma reporter cells, primary screen, cell-based, luminescence, SH-SY5Y, TTR promoter Gaussia luciferase. 100% = recombinant luciferase protein wells. activation, % at 16.7 µM. hit rate 1.3% among 92,000;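 active = activation above the mean of all tested compounds plus 3 SD, cut at about 9.5% in these data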;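 note: cells exposed to compounds for one day before reading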
HuH7 TTR inh – TTR promoter reporter inhibitors in hepatoma cells, counter-screen for TTR transcription activator project, cell-based, luminescence, HuH7 hepatoma; shares compounds with TTR transcr act; HuH7 TTR promoter-Gaussia luciferase reporter; inhibition, % at 16.7 µM; hit rate 4% among 1,100;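 active = average inhibition above the solvent-only control wells' mean plus 3 SD, cut at about 15% in these data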;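 note: inhibitors lower well luminescence so higher value means more inhibition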
TTR up confirm – TTR transcription activators, retest, confirmation, cell-based, luminescence, SH-SY5Y, triplicate; shares compounds with TTR transcr act; SHSY5Y TTR promoter Gaussia luciferase; 100% = purified Lucia enzyme wells, no cells; activation, % at 16.7 µM; 1,100 tested, under 10 active; AID 1117280, 2014;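 active = mean activation above a set limit taken from the earlier primary screen, cut at about 11% in these data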
A number is an active result; n = inactive. This is one part of a sample in which hits are shown more often than they occur.

SMILES | TTR transcr act | others
c1nc(NCC2CCCOC2)c2cc(-c3ccc4c(c3)OCO4)ccc2n1 (stereo not given) | n
CCCCCCCCN1C(=O)[C@H](CC(=O)NCCCN2CCCC2=O)C[C@@]2(C(=O)OC)CC(C)(C)CC=C12 | n
CC(/C=N\NC(=O)Cn1cncn1)=C/c1ccc(C(C)C)cc1 | n
CC(C)c1nc2sc3c(=O)[nH]c(=S)[nH]c3c2c2c1CCCC2 | n
COc1ccc(-c2cc(C(F)(F)F)n3nc(C(=O)O)nc3n2)cc1 | n
CCOC(=O)C1=C[C@@H](CC)N(S(=O)(=O)c2ccc([N+](=O)[O-])cc2)[C@H]1c1ccccc1 | 48 | HuH7 TTR inh=n;TTR up confirm=n
O=C(NC12CC3CC(CC(C3)C1)C2)c1ccco1 | n
C=CCN1C(=O)[C@H](CC(=O)NCC23CC4CC(CC(C4)C2)C3)[C@@]2(C(=O)OCC)CCCC=C12 | n
CCN(Cc1ccccc1)C(=O)C(C)OC(=O)c1cc(S(=O)(=O)Nc2c(C)n(C)n(-c3ccccc3)c2=O)ccc1C (stereo not given) | n
CC(C)CNS(=O)(=O)CC1NCc2cc3c(cc21)OCO3 (stereo not given) | n
COC[C@H]1CCCN1c1ccc2c(c1)O[C@H](C)CCN(C1CC1)S2(=O)=O | n
COc1ccc(NC(=O)OCCN2CCCC23CCC(c2ccccc2)CC3)cc1 (stereo not given) | n
O=C(NCCc1c[nH]c2ccccc12)OCc1cn(-c2ccccc2Cl)nn1 | n
FC(F)(F)c1ccc(-c2cccc3c2C2CC3CCN2Cc2ccc3c(c2)OCO3)cc1 (stereo not given) | n
O=C(CCCn1c(=O)oc2ccccc21)N1CCN(c2ccccn2)CC1 | n
CCOC(=O)C1=C(c2ccccc2)NC(=O)NC1c1ccc(OC)cc1 (stereo not given) | n
Cn1c(NC(=O)c2ccc(Cl)s2)cc(=O)n(C)c1=O | n
NC(=O)C(NC(=O)OCc1ccccc1)c1ccccc1 (stereo not given) | n
CNC(=O)CN(c1ccc(Oc2ccccc2)cc1)S(=O)(=O)c1ccc(C)cc1 | n
O=C1/C(=C/c2ccncc2)N=C2CCCCCN12 | 47 | HuH7 TTR inh=n;TTR up confirm=n
Cc1ccc(C(=O)CCC(=O)NN2C(=O)NC3(CCCCC3)C2=O)cc1 | n
CCOC(=O)c1c(C)[nH]c(C)c1S(=O)(=O)N(C)CC(=O)Nc1cccc(C)c1 | n
CC(C)Cn1c(=O)c2ccccc2n2c(CCC(=O)NCC3CCCO3)nnc12 (stereo not given) | n
Cc1ccccc1CN1CCCCC(NC(=O)c2ccc(N(C)C)cc2)C1=O (stereo not given) | 13 | HuH7 TTR inh=n;TTR up confirm=n
CCOC(=O)CCN(C(=S)Nc1ccccc1)C1CCCCC1 | n
SMILES | TTR transcr act | others
CCCN(CCC)CCCNC(=O)C1c2cc(OC)c(OC)cc2C(=O)N(C)C1c1cccnc1 (stereo not given) | n
CC(C)C[C@H]1CN=C(Nc2ccccc2)N1CC(C)C | n
COc1ccc2c(c1OC)C(=O)OC2Nc1nc(-c2cccc([N+](=O)[O-])c2)cs1 (stereo not given) | n
CCOc1cc(CNn2cn[nH]c2=S)cc(Cl)c1OCc1ccccc1F | n
Nc1nc(SCc2ccc(F)cc2)ns1 | n
Cc1c(C)c2ccc(OCC(=O)NCCc3c[nH]c4ccccc34)cc2oc1=O | n
CC1CN(C(=O)c2ccccc2OCc2ccccc2Cl)CC(C)O1 (stereo not given) | n
CCN1CCCCC(NC(=O)COCc2ccccc2)C1=O (stereo not given) | n
COc1ccccc1NS(=O)(=O)c1cc(N2Cc3ccccc3C2=N)ccc1N1CCOCC1 | n
CCOc1ccc(NC(=O)CN2CCN(CC(=O)Nc3ccc(C(=O)OC)cc3)CC2)cc1 | n
COc1ccc(-c2cc(C)no2)cc1S(=O)(=O)NCc1cccc(C)c1 | 9.8 | HuH7 TTR inh=28.2;TTR up confirm=n
O=C1/C(=C/c2ccncc2)CCC/C1=C\c1ccncc1 | n
CCCC1CCC2(CCCN2CCOC(=S)NCc2cccc(C)c2)CC1 (stereo not given) | n
CC(C)c1ccc(OCC(=O)Nc2ccncc2)cc1 | n
CN1CCN(Cc2cccc(Oc3ccccc3)c2)CC1 | 18 | HuH7 TTR inh=n;TTR up confirm=n
Cc1nc2ccccn2c1C(O)(c1ccccc1)c1ccccc1 | n
C=CCN(CC(=O)Nc1cccnc1)S(=O)(=O)c1ccc(Cl)cc1 | n
Cc1ccc(N2C(=O)CC(Cn3nc(C)cc3C)C2=O)cc1 (stereo not given) | n
COc1cc(CO)ccc1OCC(=O)N1CCc2ccccc21 | n
CC1=C(C(=O)N(C(C)C)C(C)C)CC(CC(=O)NC2CCCCC2)C(=O)N1Cc1ccc(F)cc1 (stereo not given) | n
CCc1nc2ccccc2c(=O)n1/N=C/c1ccc(Cl)cc1 | n
NC1=NC[C@H](c2ccccc2)N1CC1CCCCC1 | 15.0 | HuH7 TTR inh=n;TTR up confirm=n
COCCn1c(SCC(=O)Nc2ccc(S(N)(=O)=O)cc2)nc2ccccc21 | 9.8 | HuH7 TTR inh=n;TTR up confirm=n
O=C(NCCc1ccccc1)c1cc(S(=O)(=O)N2CCCCC2)c[nH]1 | 14.7 | HuH7 TTR inh=n;TTR up confirm=n
CN1CCC(N2CCN(C3CN(Cc4ccc(F)cc4)S(=O)(=O)C3)CC2)CC1 (stereo not given) | 12 | HuH7 TTR inh=n;TTR up confirm=n
SMILES | TTR transcr act | others
COc1ccccc1NC(=O)CCC(=O)c1ccc(-c2ccccc2)cc1 | n
C=CCN1C(=O)[C@H](CC(=O)NCc2cccc(C(F)(F)F)c2)[C@@]2(C(=O)OCC)CCCC=C12 | n
COc1cc(C#N)ccc1OCC(=O)NCCC1=CCCCC1 | n
COc1ccc(CC(=O)N2CCc3ccccc32)cc1 | 21 | HuH7 TTR inh=n;TTR up confirm=n
C[C@H]1[C@@H](NC(=O)c2ccc(Cl)c(C(F)(F)F)c2)CC[C@@]23CCCN2C(=O)CCC[C@@H]13 | n
COc1cccc(OC)c1C(=O)OCC(=O)Nc1cccnc1Cl | n
Cc1ccc(CN2CCCCC(NC(=O)Nc3ccccc3-c3ccccc3)C2=O)cc1 (stereo not given) | n
CCOC(=O)c1ncccc1NC(=O)CC(=O)Nc1cccnc1C(=O)OCC | n
Cc1ccc(CN2CCCCC(NC(=O)c3cccc([N+](=O)[O-])c3)C2=O)cc1 (stereo not given) | n
O=C(NNc1nc2ccc(Cl)cc2s1)c1cc(-c2cccs2)nc2ccccc12 | n
O=C(NCc1ccco1)C(c1ccccc1)N(CC1CCCO1)C(=O)Cn1nnc2ccccc21 (stereo not given) | n
Fc1cccc(NC(=S)NCc2ccccc2Cl)c1 | n
Cc1ccc(C)c(SCC(=O)NCc2ccco2)c1 | n
O=C1CCN(c2ncccc2[N+](=O)[O-])CC1 | 12 | HuH7 TTR inh=n;TTR up confirm=n
COC[C@@H]1CCCN1c1cccc2c1S(=O)(=O)N(C1CC1)CC[C@@H](C)O2 | n
COc1ccccc1NC(=O)c1ccc2c(=O)n3c(nc2c1)CCC3 | n
CCN(C[C@H]1N[C@@](Cc2ccccc2)(C(=O)OC)[C@H]2C(=O)N(Cc3ccccc3)C(=O)[C@@H]12)C(C)=O | 11.7 | HuH7 TTR inh=n;TTR up confirm=n
O=C(CN(c1ccc(Cl)c(C(F)(F)F)c1)S(=O)(=O)c1ccccc1)N/N=C/c1cccc2c1OCCO2 | 10 | HuH7 TTR inh=n;TTR up confirm=n

Compound activity from PubChem.
